VACV Venus inh: inhibitors of vaccinia virus (Venus reporter) | Vaccinia virus Venus reporter expression, fluorescence | Potency, µM (series often up to 36.5 µM), inactives show top-dose activity change, negative = inhibition, most hits filed as inhibitors | 330,000 compounds, 0.46% hits; calls by dose curve; tested in A549 cells; also: potency is read from the fitted curve at half-maximal effect; nearly all actives have a fitted effect of over 30% in size
HCMV inh: inhibitors of human cytomegalovirus | activity change, negative = inhibition, % at 57.5 µM | HFF cells, HCMV-luciferase reporter, 72 h; active compounds read low | 410,000 compounds, 4.5% hits | AID 1259415; in the data active = activity change below about -60%; inconclusive = no clear call, values can overlap the other calls; inactive = above about -39%
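Compounds were evaluated in HFFs infected with an HCMV luciferase reporter virus (MOI 1 PFU/cell). Luciferase in lysates collected 72 h post infection served as the replication measure.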
Vaccinia mCherry: inhibitors of vaccinia virus infection (mCherry reporter signal); Vaccinia virus mCherry reporter infection, fluorescence; Potency, µM (titrated, usually from 36.5 µM), without a hit: top-dose activity change, negative = inhibition, usual class: inhibitors; 310,000 compounds, 0.63% hits; AID 720579; calls by dose curve; tested in A549 cells; also: potency is read from the fitted curve at half-maximal effect; nearly all actives have a fitted effect of over 35% in size
LmPK inhibitor: LmPK (Leishmania mexicana) enzyme inhibition | Potency, µM (titrated, usually from 57.5 µM), without a hit: at the top dose activity change, negative = inhibition, hits mostly inhibitors | 290,000 compounds, 0.37% hits | Q27686 | AID 1721 | purified LmPK, Kinase-Glo ATP luminescence, 1 h; also: potency is read from the fitted curve at half-maximal effect
Target sequence (Q27686 whole entry, looked up): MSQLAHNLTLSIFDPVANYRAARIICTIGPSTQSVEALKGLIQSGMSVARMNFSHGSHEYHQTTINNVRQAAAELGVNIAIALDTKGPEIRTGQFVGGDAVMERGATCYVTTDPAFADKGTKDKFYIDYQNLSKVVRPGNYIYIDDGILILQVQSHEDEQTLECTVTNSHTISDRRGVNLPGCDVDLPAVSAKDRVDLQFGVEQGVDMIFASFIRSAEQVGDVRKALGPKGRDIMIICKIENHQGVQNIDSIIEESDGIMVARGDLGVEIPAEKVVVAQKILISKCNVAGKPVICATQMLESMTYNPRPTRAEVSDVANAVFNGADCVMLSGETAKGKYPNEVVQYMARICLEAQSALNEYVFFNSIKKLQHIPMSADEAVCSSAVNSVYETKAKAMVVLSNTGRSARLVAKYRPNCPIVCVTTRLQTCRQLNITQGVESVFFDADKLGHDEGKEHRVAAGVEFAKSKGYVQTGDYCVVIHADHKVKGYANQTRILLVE
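In 50 mM imidazole pH 7.2 with 7 mM MgCl2, LmPK (0.1 nM) turned over PEP (0.5 mM) and ADP (0.1 mM) for 1 h at room temperature. Luciferase read-out of ATP.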
Tb PYK inh: inhibitors of Trypanosoma brucei pyruvate kinase; TbPYK enzyme, Kinase-Glo Plus ATP luminescence, 45 min; Potency, µM (highest dose often 76.8 µM), for the others: at the highest dose activity, negative = inhibition, actives largely listed as inhibitors; Q57TT1; 410,000 compounds, 0.12% hits; also: potency is read from the fitted curve at half-maximal effect; nearly all actives have a fitted effect of over 50% in size
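Screened from lowest to highest concentration, compounds were pinned into TbPYK/substrate mixtures, and ADP (130 uM final) was added. Plates sat at room temperature for 45 min prior to Kinase-Glo Plus detection by luminescence.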
* hit, by the source's call. Only some compounds are listed: those with a hit (about 5% of all), similar ones and a draw of the others. Unless noted, calls follow the shape of the dose curve; as a rule, active = well fitted curve in the direction sought with a large enough effect; inconclusive = small, poorly fitted or top-dose-only effect, or another doubt; inactive = no such curve, though single readings can be large; an effect the other way counts as inactive or inconclusive. % is scaled to controls: 0 for no effect and ±100 for the full control effect.

Screening COc1ccccc1C(=O)NCCNc1nc2cc(C)cc(C)c2cc1C#N returned HCMV inh 20.5, LmPK inhibitor 1.8% and Tb PYK inh -12.3%.
`CCN1CCN(c2cc(C)c3cc(NC(=O)c4cncc(Br)c4)ccc3n2)CC1` gave VACV Venus inh -27.7%, HCMV inh inconclusive, Vaccinia mCherry -24.6%, LmPK inhibitor -3.4% and Tb PYK inh 1.3%.
Screening COc1ccc(C)cc1Nc1c2c(nc3nc(-c4cccs4)nn13)CCCC2 returned VACV Venus inh 6.7%, HCMV inh 23.5, Vaccinia mCherry -5.0% and Tb PYK inh 3.2%.
For Cn1cc(CN(Cc2ccccn2)C[C@@H]2CCC(=O)N2)c(-c2ccccc2F)n1 the results were HCMV inh 4.3, LmPK inhibitor -7.1% and Tb PYK inh -6.2%.
`Cn1c(-c2csc(-c3cccc(C(F)(F)F)c3)n2)n[nH]c1=S` gave VACV Venus inh -10.9%, HCMV inh -83.9*, Vaccinia mCherry inactive, LmPK inhibitor -4.8% and Tb PYK inh inconclusive.
Screening CCCCCCCCCCCC(=O)N(CCO)CCO returned Tb PYK inh 6.4%.
For Cc1ccc(CN(C#N)c2nc(C)cc(C)n2)cc1 the results were VACV Venus inh -18.3%, HCMV inh -14.9, Vaccinia mCherry -8.7%, LmPK inhibitor -3.9% and Tb PYK inh 2.2%.
`COC(=O)COc1ccc(-n2cnnn2)cc1` gave VACV Venus inh -16.8%, HCMV inh -21.1, Vaccinia mCherry -11.3%, LmPK inhibitor 1.2% and Tb PYK inh -0.3%.
For Cc1oc(-c2cccc(Cl)c2)nc1CS(=O)(=O)CC(=O)NC1CCCC1 the results were VACV Venus inh -18.3%, HCMV inh -62.1*, Vaccinia mCherry -22.8%, LmPK inhibitor 2.0% and Tb PYK inh -0.7%.
`CCCCCn1c(=O)[nH]c2cc(C(=O)N3CCN(c4ccc(F)cc4)CC3)ccc2c1=O` gave VACV Venus inh 6.2%, HCMV inh -76.0*, Vaccinia mCherry -7.1% and Tb PYK inh -9.7%.
`CCS(=O)(=O)N1Cc2ccccc2CC1C(=O)Nc1nnc(SCc2ccc(C#N)cc2)s1` (stereo not given) gave VACV Venus inh -19.8%, HCMV inh -66.3*, Vaccinia mCherry -1.8%, LmPK inhibitor 2.0% and Tb PYK inh -8.5%.
Screening CC(C)c1ccc(-n2c(-c3ccccc3)c[n+]3c2CCc2ccccc2-3)cc1 returned VACV Venus inh inconclusive, HCMV inh -97.6*, Vaccinia mCherry inconclusive, LmPK inhibitor 4.6% and Tb PYK inh 2.1%.
For CC1=C(C(N)=O)C(c2ccccc2F)n2nc(CCCO)nc2N1 (stereo not given) the results were VACV Venus inh -11.8%, Vaccinia mCherry -15.2%, LmPK inhibitor -2.8% and Tb PYK inh -7.2%.
`C=CCSc1n[nH]c(-c2ccccc2)n1` gave VACV Venus inh -21.3%, HCMV inh -89.3*, LmPK inhibitor -11.2% and Tb PYK inh 0.0%.
Cc1ccccc1NC(=O)c1cccc2nc3ccccc3nc12 was read as VACV Venus inh inconclusive, HCMV inh -73.2*, Vaccinia mCherry inconclusive, LmPK inhibitor 0.3% and Tb PYK inh 0.9%.
`COc1ccc(NC(=O)COc2cccc3c2CCN(Cc2cccnc2)C3=O)c(OC)c1` gave HCMV inh inconclusive, LmPK inhibitor -11.9% and Tb PYK inh 1.2%.
For COc1ccc(/C=C2/Sc3ccc(C(=O)N4CCOCC4)cc3NC2=O)cc1OC the results were HCMV inh -68.8*, LmPK inhibitor 3.5% and Tb PYK inh 24.5%.
Screening Cc1ccc(-n2c(=O)c3c(c4cc(C)ccc4n3C)n(CC(=O)NCC3CCCO3)c2=O)cc1 (stereo not given) returned VACV Venus inh -3.2%, HCMV inh 53.1, Vaccinia mCherry 9.4% and Tb PYK inh -0.7%.
For Cc1ccc(S(=O)(=O)N(C)C)cc1NC(=O)c1ccc(OC(F)(F)F)cc1 the results were VACV Venus inh -11.7%, HCMV inh 2.9, Vaccinia mCherry -3.2%, LmPK inhibitor 2.4% and Tb PYK inh -1.0%.
Screening CC(C)c1ccc(NC(=O)C2Cc3c(-c4cccc(F)c4)ccnc3O2)cc1 (stereo not given) returned VACV Venus inh -4.0%, HCMV inh -75.8*, Vaccinia mCherry -7.4% and Tb PYK inh -1.5%.
Screening CCCCN(CCCC)CC(O)Cn1cc(/C=C/C(=O)c2ccccc2)c2ccccc21 (stereo not given) returned VACV Venus inh -18.5%, HCMV inh -105.9*, Vaccinia mCherry -15.9% and Tb PYK inh 3.5%.
Screening COc1ccc(C(=O)NN=C2CCCC2)cc1OC returned VACV Venus inh -15.2%, HCMV inh -30.8, Vaccinia mCherry inconclusive, LmPK inhibitor 7.5% and Tb PYK inh 5.1%.
`COC(=O)c1ccc2[nH]c([C@H](C)O)c([C@H](C)O)c2c1` gave VACV Venus inh -7.2%, HCMV inh -19.2, Vaccinia mCherry inactive, LmPK inhibitor -11.3% and Tb PYK inh -13.1%.
S=C(NCCc1ccccc1)Nc1ccc(Cl)cc1 was read as VACV Venus inh -26.3%, HCMV inh -79.0*, Vaccinia mCherry -29.5%, LmPK inhibitor 7.3% and Tb PYK inh 7.4%.
`Cc1ccc(C(NC(=O)N2CCOCC2)=C(Cl)Cl)cc1F` gave VACV Venus inh inconclusive, HCMV inh -69.4*, Vaccinia mCherry inconclusive, LmPK inhibitor -4.4% and Tb PYK inh 2.1%.
Cc1ccc(OCCn2cc(C(=O)O)c3ccccc32)cc1 was read as VACV Venus inh -2.2%, HCMV inh 4.5, Vaccinia mCherry -11.1%, LmPK inhibitor -2.2% and Tb PYK inh 2.0%.
Cc1occc1C(=O)N/N=C/c1cnn(C)c1C was read as HCMV inh 77.0, LmPK inhibitor 15.8µM* and Tb PYK inh -16.4%.
Screening CCOC(=O)CCS(=O)(=O)c1nc(-c2ccccc2)cc(C(F)(F)F)n1 returned VACV Venus inh inconclusive, Vaccinia mCherry 11.2µM*, LmPK inhibitor 6.7% and Tb PYK inh 1.9%.
`O=C(CC[C@H]1O[C@@H](n2cnc3c(NC(=O)c4ccccc4)ncnc32)[C@H](O)[C@@H]1O)NCc1cccs1` gave VACV Venus inh -2.5%, HCMV inh -1.9, Vaccinia mCherry 9.7% and Tb PYK inh -0.8%.
For COc1ccc(Cl)cc1-n1c(/C=C/c2cccc3ccccc23)nc2ccccc2c1=O the results were VACV Venus inh -18.9%, HCMV inh 3.8, Vaccinia mCherry -20.1% and Tb PYK inh -3.9%.

Screening results deposited in PubChem by National Center for Advancing Translational Sciences (NCATS).
